V-ATPase pH – regulators of yeast V-ATPase proton pumping, primary screen, pHLuorin cytosolic pH fluorescence. response, % at 10 µM. 0.37% of 350,000 active. S. cerevisiae; in the data active = response mostly above about 7.3%, no sharp cut-off; inactive = mostly below about 5.4%; also: actives read high
PolyA inhibitor – polyadenylation inhibitors in yeast reporter cells, primary screen, luminescence, S. cerevisiae; activity score, % at 12 µM; S. cerevisiae SKY197-pL101 polyadenylation reporter, beta-gal luminescence; efflux-impaired pdr1/pdr3 knockout yeast; score 100 = 6 SD above DMSO; 0.02% of 300,000 active;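 active = lowest replicate activity score at least 50, where 100 means six control SD above control mean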;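 also: yeast exposed to compound for 9 h at 30 °C; higher score means more reporter readthrough which indicates perturbed polyadenylation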
PKA-R2B activ – activators of PKA-R2B holoenzyme, primary screen, biochemical, fluorescence polarization, Cy5-IP20, human. PKA-R2B holoenzyme dissociation; R2B truncated from residue 108, S112A mutant; 0% DMSO only, 100% 113 µM cGMP. activation, % at 11.4 µM. 0.079% of 340,000 active. cAMP-dependent protein kinase catalytic subunit beta (Homo sapiens) + cAMP-dependent …;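 active = activation above a cutoff set at the mean over all compounds plus 3 SD, cut at about 18% in these data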;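 also: higher means more holoenzyme dissociation and a rise in polarization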
CR mimetic SO – reduction of superoxide in aged yeast, primary screen, HTS | S. cerevisiae aged cells, superoxide DHE fluorescence; hits give low values | superoxide response (% of plate mean), % at 10 µM | 0.18% of 330,000 active;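 active = superoxide response under a set limit, about three screen SD below normal, cut at about 65% in these data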;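 also: yeast aged for seven days with compound at 30 °C before DHE staining; 100% = average MFI of all compound-treated wells on the plate with controls excluded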
JMJD2C inh – inhibitors of GASC-1 histone demethylase, primary screen, biochemical, fluorescence, DELFIA europium | Lysine-specific demethylase 4C (Homo sapiens), Q9H3R0 | GST-JMJD2C(1-420) H3K9me3 demethylation | inhibition, % at 2.35 µM | 0.069% of 330,000 active;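 active = more than half of a compound's replicate wells show inhibition beyond 50%, single wells judged on their own value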;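 also: signal counts dimethyl H3K9 product captured on neutravidin plate; 0% = median of DMSO wells and 100% = 0.3 times that DMSO median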
Target sequence (Q9H3R0 1-420 limits assumed): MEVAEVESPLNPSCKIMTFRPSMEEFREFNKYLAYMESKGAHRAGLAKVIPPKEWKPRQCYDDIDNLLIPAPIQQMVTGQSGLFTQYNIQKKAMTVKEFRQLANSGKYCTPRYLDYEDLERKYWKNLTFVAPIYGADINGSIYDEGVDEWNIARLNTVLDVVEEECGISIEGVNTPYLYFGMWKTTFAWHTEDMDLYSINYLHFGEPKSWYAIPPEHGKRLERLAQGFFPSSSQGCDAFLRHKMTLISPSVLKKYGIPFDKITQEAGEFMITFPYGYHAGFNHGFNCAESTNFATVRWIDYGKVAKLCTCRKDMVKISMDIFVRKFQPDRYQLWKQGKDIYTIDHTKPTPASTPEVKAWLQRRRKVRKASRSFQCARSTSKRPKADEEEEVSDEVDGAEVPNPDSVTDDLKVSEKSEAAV
PKA-R1A activ – activators of PKA-R1A holoenzyme, primary screen, biochemical, fluorescence polarization, Cy5-IP20, bovine R1A, mouse PKAc | cAMP-dependent protein kinase type I-alpha regulatory subunit (Bos taurus) + … | PKA-R1A dissociation; scaled: DMSO 0%, 113 µM cGMP 100% | activation, % at 11.4 µM | 0.083% of 340,000 active;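 active = percent activation above the mean of all tested compounds plus 3 SD, cut at about 19% in these data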;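 also: higher means more PKAc released from R1A so a rise in polarization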
R1A FP artifact – FP signal interference without PKA proteins, confirmation, artefact control for PKA-R1A activator project, biochemical, fluorescence polarization, triplicate; Cy5-IP20 peptide alone, fluorescence polarization artifact counterscreen; AID 504799, 2011; shares compounds with PKA-R1A activ; 7% of 280 active; activation, % at 11.4 µM;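 active = mean activation over triplicate runs exceeds the adjusted cutoff derived for the parent primary screen, cut at about 19% in these data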;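 also: no PKA protein present so any polarization rise reflects compound interference; 0% = tracer peptide mix alone and 100% = mix with added PKA catalytic subunit; higher means stronger polarization artifact and likely false positive in parent screen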
PKA-R1A act conf – activators of PKA-R1A holoenzyme, confirmation, biochemical, fluorescence polarization, Cy5-IP20, triplicate. activation, % at 11.4 µM. AID 504800, 2011. 9% of 280 active. shares compounds with PKA-R1A activ. PKA-R1A holoenzyme dissociation;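 active = mean activation over replicate wells exceeds the adjusted hit threshold taken from the earlier primary screen, cut at about 20% in these data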;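 also: 0% = holoenzyme mix with DMSO only and 100% = cGMP-activated control wells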
Target sequence (P00514 whole entry, looked up): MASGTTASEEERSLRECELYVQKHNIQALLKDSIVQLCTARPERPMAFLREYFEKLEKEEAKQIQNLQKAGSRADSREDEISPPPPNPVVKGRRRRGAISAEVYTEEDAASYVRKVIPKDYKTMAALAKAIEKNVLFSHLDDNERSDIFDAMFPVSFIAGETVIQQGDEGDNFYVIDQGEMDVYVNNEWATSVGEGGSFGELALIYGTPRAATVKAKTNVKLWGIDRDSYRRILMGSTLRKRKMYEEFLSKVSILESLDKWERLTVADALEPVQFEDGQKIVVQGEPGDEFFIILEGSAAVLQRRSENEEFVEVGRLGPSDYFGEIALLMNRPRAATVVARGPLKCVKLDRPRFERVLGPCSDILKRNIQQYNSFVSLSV
* hit, by the source's call; / = no result shown. An excerpt weighted towards active compounds, which were near 0.78% of everything screened.

SMILES | V-ATPase pH | PolyA inhibitor | PKA-R2B activ | CR mimetic SO | JMJD2C inh | PKA-R1A activ | R1A FP artifact | PKA-R1A act conf
COc1ccc(NC(=O)Cn2nnc(-c3ccccc3NC(=O)c3ccco3)n2)cc1 | 1.4 | 5.0 | 7.5 | 103.9 | -20.5 | 19.9* | 2.2 | 6.4
CCn1c(SCC(=O)N2CCc3ccccc32)nc2c(c1=O)SC(C)C2 (stereo not given) | / | -3.8 | / | 95.6 | 3.7 | / | / | /
Cc1ccc(C(=O)NC(C)c2nc3ccccc3n2CC(=O)Nc2c(C)cc(C)cc2C)cc1 (stereo not given) | / | -3.8 | / | 108.8 | -8.9 | / | / | /
COc1ccccc1N1CCN(C(=O)c2cc(S(=O)(=O)N3CCOCC3)ccc2C)CC1 | 0.3 | / | -0.5 | / | / | 18.7* | -1.6 | 0.1
COc1ccc(C)cc1NC(=O)CSc1nnc(CC(=O)Nc2cccc(C(F)(F)F)c2)n1C | 1.6 | 25.6 | -4.5 | 95.0 | 17.1 | 22.5* | 5.2 | -1.4
COc1ccc2c(c1)OC13CCN(C)CC1C2C(C(=O)c1ccc(F)cc1)C(=O)N3 (stereo not given) | -5.4 | 19.5 | -0.2 | 93.7 | -1.6 | -4.8 | / | /
CC(=O)Nc1ccc(S(=O)(=O)NCCC(=O)OCC(=O)NNC(=O)c2ccccc2)cc1 | 0.1 | 4.2 | -8.0 | 88.7 | 1.4 | -3.7 | / | /
CN(Cc1ccc(Cl)cc1Cl)C(=O)C1CC(=O)N(Cc2ccco2)C1 (stereo not given) | -1.7 | / | -8.4 | / | / | 7.8 | / | /
N#Cc1ccccc1COC(=O)c1cc(=O)c2ccccc2o1 | -4.5 | -18.2 | -2.3 | 100.9 | -4.0 | -3.6 | / | /
Cc1nc2cc(-c3ccc(Cl)cc3)nn2c(C)c1CCC(=O)NCc1ccco1 | 1.6 | -0.4 | 9.9 | 103.9 | -3.5 | 25.2* | 0.8 | -1.6
CCOC(=O)c1c(NC(=O)CCC(=O)O)sc2c1CCCCC2 | 2.9 | -14.1 | 0.5 | 89.6 | 0.8 | 19.6* | 3.1 | 9.0
O=C(Nc1cccc(Cl)c1)Nc1nnc(-c2ccncc2)s1 | -3.7 | 33.6 | 6.8 | 103.7 | -9.0 | 21.9* | 25.7* | 26.3*
O=C(NCc1ccccc1)c1cccc(NC(=O)c2ccco2)c1 | 2.9 | 5.6 | 5.3 | 86.7 | -6.6 | 21.6* | 9.6 | 6.6
Cc1cc(OCC(=O)N(Cc2ccco2)c2c(N)n(Cc3ccccc3)c(=O)[nH]c2=O)ccc1Cl | 2.4 | / | 2.7 | 89.1 | 4.4 | -2.4 | / | /
CCn1c(C)nnc1SCC(=O)Nc1ccc(OC)cc1 | -0.6 | / | -8.2 | / | / | 11.8 | / | /
CCc1noc(C)c1C(=O)N(CC)CC(=O)Nc1cc(Cl)ccc1C | -2.2 | / | 0.7 | 94.7 | 2.9 | 19.1* | 3.2 | 3.0
CCCN(CC(=O)Nc1ccccc1C)C(=O)Cc1cccs1 | 1.8 | / | -6.6 | 112.8 | -4.7 | -7.2 | / | /
CCOC(=O)c1c(NC(=O)c2c(C(=O)O)cccc2[N+](=O)[O-])sc2c1CCCC2 | -3.1 | -1.0 | -8.2 | 81.3 | 2.9 | 18.8* | 3.6 | 1.4
Nc1nc(SCC(=O)Nc2ccc3c(c2)CCC3)n[nH]1 | -1.0 | 21.4 | -4.5 | 101.9 | -22.6 | 18.6* | 6.1 | 1.1
CSc1ncccc1C(=O)OCC(=O)NC1CC1 | 0.6 | / | 7.9 | / | / | 20.3* | 3.7 | 2.9
C=CCN(c1ccccc1)S(=O)(=O)c1ccc2c(c1)NC(=O)C(C)C(=O)N2 (stereo not given) | -0.5 | 40.4 | 1.5 | 101.7 | 3.8 | 1.0 | / | /
COC(=O)CNC(=O)COc1ccccc1 | 7.2 | -1.5 | 3.8 | 98.0 | -7.8 | 20.4* | -2.7 | -1.3
Cn1ccsc1=NC(=O)c1ccccc1F | 1.6 | 13.4 | 6.3 | 88.3 | -5.2 | 6.7 | / | /
CC1=CC(=O)C(C(C)C)=C/C1=N\OC(=O)c1cccc2nc(C)oc12 | -0.6 | -1.2 | -0.9 | 99.0 | 8.4 | 19.1* | 2.4 | 2.0
O=C(O)CN1C(=O)/C(=C\c2cc(Br)ccc2OCc2ccc([N+](=O)[O-])cc2)SC1=S | -1.1 | 16.4 | 0.9 | 113.3 | 4.8 | 24.6* | 0.5 | 1.0
SMILES | V-ATPase pH | PolyA inhibitor | PKA-R2B activ | CR mimetic SO | JMJD2C inh | PKA-R1A activ | R1A FP artifact | PKA-R1A act conf
CC(CCC(=O)O)C1CC[C@@]2(C)C3C(=O)CC4C(C)(C)C(O)CC[C@]4(C)C3C(=O)C[C@]12C (stereo not given in full) | -1.2 | 7.3 | 6.4 | 111.5 | 9.3 | 19.6* | 8.2 | 4.0
CCCC(=O)Nc1ccc2c(c1)nc1n2CCOC1 | 14.0 | 1.9 | 5.6 | 101.0 | 12.1 | 4.3 | / | /
Cc1ccc(CNC(=O)CN(c2ccc(Cl)cc2)S(C)(=O)=O)cc1 | -2.3 | -1.0 | -13.0 | 101.4 | 2.0 | 21.0* | 3.1 | -0.2
Cc1ccc2oc(C(=O)N(C)Cc3ccon3)c(C)c2c1 | -0.5 | 6.4 | -2.5 | 101.7 | -10.4 | 14.2 | / | /
COc1ccccc1CNC(=O)C(C)NS(=O)(=O)c1ccccc1 (stereo not given) | -1.1 | 0.7 | 5.2 | 100.7 | -4.7 | 18.6* | 0.9 | -0.2
Cc1cc(C)c(NC(=O)CNC(=O)c2ccc3c(=O)n4c(nc3c2)CCC4)c(C)c1 | -0.3 | / | -2.0 | 106.0 | 4.4 | 2.5 | / | /
COc1ccc([C@@H]2[C@@H]3C(=O)N(C(C)(C)C)C(=O)[C@@H]3[C@]3(CC(C)C)C(=O)N(c4cccc(F)c4)C(=O)N23)cc1 | 6.1 | 0.9 | -1.9 | 97.7 | 5.0 | 19.4* | -3.1 | -4.6
COc1ccc(-c2[nH]n(-c3ccc([N+](=O)[O-])cc3)c(=O)c2C=NCC2CCCO2)cc1 (stereo not given) | 3.8 | -7.2 | 9.6 | 112.0 | -10.2 | 19.8* | 3.9 | 1.7
CC(NC(=O)CSc1nc2c(c(C(F)(F)F)n1)CCc1ccccc1-2)c1ccccc1 (stereo not given) | -2.9 | -14.8 | -4.6 | 112.5 | -2.8 | 18.8* | 5.8 | 3.3
COc1ccccc1Nc1nc(-c2cccnc2)cs1 | 4.1 | 5.4 | -1.6 | 84.4 | 19.7 | 5.1 | / | /
CCOC(=O)c1c(NC(=O)c2cccc([N+](=O)[O-])c2C(=O)O)sc2c1CCCC2 | -0.1 | -8.4 | 3.2 | 94.2 | 26.3 | -4.1 | / | /
COc1ccc(C(=O)NC(=O)COC(=O)CCS(=O)(=O)c2ccc(C)cc2)cc1 | -2.2 | / | -8.1 | / | / | -8.1 | / | /
COc1ccc2nc(N3CCCCC3)c(C#N)cc2c1 | -2.0 | -21.9 | -6.8 | 105.8 | -6.1 | -3.6 | / | /

Screening data: PubChem BioAssay, several laboratories
